# FUS yeast rescue: FUS proteinopathy suppression in yeast. S. cerevisiae FUS-expressing, growth rescue, OD600, 24 h. Potency, µM (doses to about 76.6 µM), most hits filed as activators. actives 0.24% (n = 390,000). AID 1347120; note: nearly all actives have a fitted effect of over 55% in size
#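 Yeast expressing FUS under galactose induction, OD 0.005 in 2% galactose medium; compounds in a dilution series, 24 h at 30C. Growth rescue by absorbance at 600 nm; CP55940 positive control, DMSO negative.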
# PTAP TSG101 blk: blocks PTAP/TSG101 interaction to inhibit HIV-1 budding; Q99816; Fluorescence polarization, FITC-PTAP peptide / Tsg101 binding; Potency, µM (series often up to 115 µM), most hits filed as inhibitors; 340,000 tested, under 10 active; active = well fitted inhibition curve with a large enough effect in the main read-out, with a control signal flat, not every such curve was filed as active; inconclusive = small, poorly fitted or top-dose-only effect, or effect the other way, or a change in a side signal; inactive = no such curve, though single readings can be large or run the other way
# Target sequence (Q99816 whole entry, looked up): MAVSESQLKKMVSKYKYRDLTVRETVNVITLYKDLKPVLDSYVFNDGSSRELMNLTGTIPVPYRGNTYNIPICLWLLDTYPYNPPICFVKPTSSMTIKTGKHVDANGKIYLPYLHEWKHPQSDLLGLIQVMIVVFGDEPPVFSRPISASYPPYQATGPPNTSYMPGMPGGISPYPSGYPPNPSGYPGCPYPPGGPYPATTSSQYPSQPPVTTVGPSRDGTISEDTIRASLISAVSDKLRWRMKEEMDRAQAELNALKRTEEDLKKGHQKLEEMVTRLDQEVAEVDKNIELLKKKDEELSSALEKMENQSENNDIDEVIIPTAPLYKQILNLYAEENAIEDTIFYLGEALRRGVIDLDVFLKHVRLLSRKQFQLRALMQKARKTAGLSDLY
#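 FP read-out: FITC-PTAP peptide, 50 nM final, binding Tsg101 binding domain, 10 uM final; 20 min, r.t.; 10 mM HEPES pH 7.5, 0.15 M NaCl, 0.01% Tween 20, 3 mM EDTA, 0.1 mM TCEP.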
# TDP43 rescue: inhibitors of TDP-43 toxicity in yeast | AID 652104 | actives 1.8% (n = 410,000) | TDP-43 expressing yeast growth rescue, BacTiter-Glo, 24 h | Potency, µM (titrated, usually from 46.1 µM), actives largely listed as activators; note: nearly all actives have a fitted effect of over 50% in size
#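 Luminescence from BacTiter-Glo reports growth of TDP-43-expressing yeast after 24 hr at 30 deg C with compound. Cells were raffinose-pregrown to mid-log, then seeded in galactose medium at OD600=0.02.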
# Abeta rescue: compounds reversing amyloid beta toxicity in yeast | Potency, µM (doses to about 46.1 µM), usual class: activators | yeast expressing A-beta42, growth rescue, OD600, 48 h; response scale: 0% DMSO, 100% iron-clioquinol control | actives 0.063% (n = 410,000); note: nearly all actives have a fitted effect of over 55% in size
#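 Yeast A-beta toxicity model in growth medium with pinned compounds, 48 h at 30 C; growth read as absorbance at 600 nm. Normalized to FeCl3/clioquinol equimolar mix (positive) and DMSO (negative).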
# aSyn rescue: inhibitors of alpha-synuclein toxicity in yeast. Yeast expressing alpha-synuclein, growth rescue, BacTiter-Glo, 24 h. Potency, µM (highest dose often 46.1 µM), hits mostly activators. actives 0.14% (n = 370,000). AID 652106; note: nearly all actives have a fitted effect of over 65% in size
#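 Rescue of yeast growth: cells expressing toxic alpha-synuclein, induced in galactose at OD600 0.02, incubated with compound 24 h at 30 C. ATP luminescence quantified growth; inhibitors of toxicity appear as activators.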
# A number is an active result; - = inactive; ? = inconclusive; . = no result given. In the library only some 2.1% were active in any assay of this set; here they are far more common. Unless noted, calls come from the whole dose curve; as a rule, active = well fitted curve in the direction sought with a large enough effect; inconclusive = small, poorly fitted or top-dose-only effect, or another doubt; inactive = no such curve, though single readings can be large; an effect the other way counts as inactive or inconclusive.
SMILES,FUS yeast rescue,PTAP TSG101 blk,TDP43 rescue,Abeta rescue,aSyn rescue
Cc1nn(C)c(C)c1/C=C/C(=O)O,-,-,-,-,-
Cc1ccc2onc(CNC(=O)N3CCN(c4cccc(C)c4C)CC3)c2c1,?,.,20µM,-,.
Cc1nc2ccccc2c(=O)n1-c1ccc(NC(=O)c2ccccc2[N+](=O)[O-])cc1,-,.,-,-,.
CCc1ccc(N=c2c([N+](=O)[O-])nn(-c3ccc4c(c3)OCCO4)n2O)cc1,-,-,20µM,?,-
CC(C)(C)c1ccc(S(=O)(=O)Nc2ccc(C(O)(C(F)(F)F)C(F)(F)F)cc2)cc1,?,.,35µM,?,-
O=C(NCc1nc2ccccc2[nH]1)C1=C[C@H](C2CCCCC2)C[C@H](OCCCCO)O1,-,-,-,-,-
CSc1ccc(NC(=O)C2(C)CCN2C(=O)c2sccc2C)cc1 (configuration not stated),-,.,35.5µM,-,-
COc1ccc(-n2nc([N+](=O)[O-])c(=NCc3ccc4c(c3)OCO4)n2O)cc1,.,-,12.6µM,-,-
O=C1C2C3C=CC(C3)C2C(=O)N1CNc1ccccc1 (configuration not stated),.,-,?,-,-
CCCn1nnc(NC(=O)c2ccc(-c3cccc(Cl)c3)o2)n1,-,-,13µM,-,-
CN(C)c1ccc(CNC(=O)Cc2ccc(NC(=O)N3CCCCc4ccccc43)cc2)cc1,-,.,-,-,.
COc1ccc(N2C(=O)N3[C@H](c4ccc(Cl)cc4)[C@@H]4C(=O)N(C5CCCCC5)C(=O)[C@@H]4[C@]3(C)C2=O)cc1,28µM,-,-,-,-
CCOC(=O)c1ccc(-c2ccc(C=O)o2)cc1,-,-,11µM,-,-
CCCNC(=O)C1(C)CCN(C(=O)Cc2ccc(OC)c(OC)c2)C1 (configuration not stated),-,.,-,-,?
COc1cccc(CNCc2cccn2-c2nnc(N3CCN(c4ccccc4)CC3)s2)c1,-,.,-,-,-
Cc1c(C(=O)Nc2ccccc2)cnn1-c1ccccc1,-,-,-,-,-
Cc1cccc(NC(=O)[C@H]2CC(=O)O[C@@H]2c2ccccc2)c1C,-,.,.,.,.
CN(c1ccccc1C(=O)Nc1ccc(CC#N)cc1)S(=O)(=O)c1ccccc1,-,-,-,-,-
CCc1ccccc1NC(=O)c1cnn(-c2ccccc2)c1C,-,-,14.1µM,-,-
O=C(Cn1nc(-c2ccccc2)ccc1=O)Nc1ccc(N2CCN(C(=O)c3cccs3)CC2)cc1,8.91µM,-,-,-,-
Cc1ccc(NS(=O)(=O)c2ccc3[nH]c4c(c3c2)CCCCCC4)cc1Cl,22µM,.,-,-,-
Nc1cc(N2CCOCC2)c(Cl)cc1[N+](=O)[O-],-,-,20µM,-,-
CN(C)c1nc(OCCOC(=O)COc2ccc(Cl)cc2Cl)nc(N(C)C)n1,?,-,-,-,-
Cc1ccc(OCc2ccccc2Br)c([N+](=O)[O-])n1,-,-,10µM,-,-
O=C(CCC(=O)N1CC2CCCN2c2ccccc21)NCc1ccccc1F (configuration not stated),-,.,-,-,.
SMILES,FUS yeast rescue,PTAP TSG101 blk,TDP43 rescue,Abeta rescue,aSyn rescue
Cc1ccc(-n2nnnc2-c2ccccc2Br)cc1,-,-,-,-,?
COc1cccc(/C=C/c2nc3ccccc3nc2/C=C/c2cccc(OC)c2OC)c1OC,.,.,.,.,-
COc1cccc(/C=C2\CCc3ccccc3C2=O)c1,-,-,-,-,-
CN(C(=O)c1cccc(NC(=O)Cc2ccc([N+](=O)[O-])cc2)c1)C1CCCCC1,?,-,-,-,-
O=C(Nc1nc(-c2ccccn2)cs1)c1cc2ccccc2o1,-,-,?,-,?
Cc1ccc([C@H]2C(C(=O)O)=CC[C@@H](c3cccc(Cl)c3)N2S(=O)(=O)c2ccc(C)cc2)cc1,-,-,-,-,-
O=S(=O)(Nc1nc2ccccc2nc1Cl)c1ccccc1,-,-,35µM,-,-
CCc1sc(C(=O)Nc2nc(-c3ccccn3)cs2)cc1C,?,-,?,-,4.5µM
CSc1ccc(CCNC(=O)c2c(C)nn(-c3ccc(F)cc3)c2-n2cccc2)cc1,?,.,-,-,-
Cc1nnc(SCc2ccc(Cl)c(Cl)c2)s1,.,-,13µM,-,-
Cc1ccc(NC(=O)c2cnn(-c3ccccc3)c2C)cc1C,-,-,?,-,-
Cc1ccc(O)c(C(=O)CC(=O)c2cccc(F)c2)c1,-,-,-,-,15.8µM
C[C@H]1[C@@H](OC(=O)Nc2cccc(Cl)c2)CC[C@@]23CCCN2C(=O)CCC[C@@H]13,-,.,.,.,.
Cc1nc2ccccc2cc1OCc1ccccc1,-,-,18µM,-,-
Cc1nc(C)c(CCNS(=O)(=O)c2ccc(C)c(C)c2)s1,-,.,-,-,-
N#Cc1ccc(Cn2nnc(-c3ccc(N4CCOCC4)cc3)n2)cc1,-,.,.,.,.
C[C@@]12C(=O)N(c3cccc(Cl)c3)C(=O)N1[C@H](c1ccc(Cl)cc1)[C@@H]1C(=O)N(C3CCCCC3)C(=O)[C@@H]12,?,-,-,-,-
Cc1cc(C)c2c(=O)cc(C(=O)NCc3ccc(S(N)(=O)=O)cc3)oc2c1,-,.,-,-,.
CCc1cccc(NC(=O)CN2Cc3ccccc3C2=O)c1,-,.,-,-,.
CC(/C=N/NC(=O)CSc1ccccn1)=C\c1ccc(C(C)C)cc1,.,-,20µM,-,-
Cc1cc(C)cc(OCC(=O)Nc2nc(-c3ccccn3)cs2)c1,-,-,-,-,-
O=C(C(=O)N(C1CCCCC1)C1CCCCC1)c1ccccc1,-,.,-,-,-
Clc1ccccc1N/N=C/c1ccc2c(c1)OCO2,-,-,17.8µM,-,-
Cc1ccc(Nc2ncnc3ccccc23)cc1,-,-,-,-,-
O=C(Nc1nc(-c2ccccn2)cs1)c1ncc(Cl)c(Cl)c1Cl,-,-,3.5µM,-,7.9µM
SMILES,FUS yeast rescue,PTAP TSG101 blk,TDP43 rescue,Abeta rescue,aSyn rescue
COc1ccc(C(=O)O/N=C(\N)c2ccccc2)c(OC)c1,-,-,14µM,-,-
Cc1cccc(OCC(=O)Nc2ccc(N3CCCC3)cc2)c1C,25.1µM,-,-,-,-
O=C(/C=C/c1ccc(Cl)cc1Cl)Nc1ccncc1,.,-,-,-,-
C=C1CCN(Cc2ccccc2)S(=O)(=O)c2ccccc21,-,-,-,-,22µM
CC1(C)Cc2ccccc2C(/C(=N\Nc2cccc(Cl)c2)C(N)=O)=N1,?,-,15.8µM,-,-
COc1ccccc1Cn1c(SCC(=O)C(C)(C)C)nc2ccccc2c1=O,-,.,-,-,.
CC(OC(=O)c1ccccc1OCC(=O)Nc1ccc(Br)cc1)C(=O)NC1CCCC1 (configuration not stated),.,.,.,.,-
O=C1COc2ccccc2N1Cc1ccc(Cl)cc1,-,-,20µM,-,-
